Inconclusive results are not listed. The source made the active and inactive calls. The call rests on the fitted dose curve; in most records, active means well fitted inhibition curve with a large enough effect; inconclusive means small, poorly fitted or top-dose-only effect; inactive means flat fitted curve, though single readings scatter.
Target: Voltage-gated inwardly rectifying potassium channel KCNH2 (Homo sapiens) (UniProt Q12809)
Experiment: qHTS Assay for Small Molecule Inhibitors of the Human hERG Channel Activity (AID 588834);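 further: top concentration of the series differs between compounds; on the % scale 0 is the no-effect control and ±100 the full control effect; lower thallium flux fluorescence means stronger hERG block; nearly all actives have a fitted effect of over 50% in size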
Details: U2OS BacMam hERG, FluxOR thallium flux fluorescence; series mostly up to 46.1 µM; activity change, negative = inhibition: at the top concentration
How it was run: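 hERG block measured as reduced thallium-dye (FluxOR) fluorescence after stimulation buffer addition, read over 2 min. Cells were hERG-BacMam-transduced U2OS exposed to compound ~10 min […]; concentration-response fitted with Hill equation for AC50.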

Sequence of Voltage-gated inwardly rectifying potassium channel KCNH2 (Homo sapiens) (Q12809 whole entry, looked up): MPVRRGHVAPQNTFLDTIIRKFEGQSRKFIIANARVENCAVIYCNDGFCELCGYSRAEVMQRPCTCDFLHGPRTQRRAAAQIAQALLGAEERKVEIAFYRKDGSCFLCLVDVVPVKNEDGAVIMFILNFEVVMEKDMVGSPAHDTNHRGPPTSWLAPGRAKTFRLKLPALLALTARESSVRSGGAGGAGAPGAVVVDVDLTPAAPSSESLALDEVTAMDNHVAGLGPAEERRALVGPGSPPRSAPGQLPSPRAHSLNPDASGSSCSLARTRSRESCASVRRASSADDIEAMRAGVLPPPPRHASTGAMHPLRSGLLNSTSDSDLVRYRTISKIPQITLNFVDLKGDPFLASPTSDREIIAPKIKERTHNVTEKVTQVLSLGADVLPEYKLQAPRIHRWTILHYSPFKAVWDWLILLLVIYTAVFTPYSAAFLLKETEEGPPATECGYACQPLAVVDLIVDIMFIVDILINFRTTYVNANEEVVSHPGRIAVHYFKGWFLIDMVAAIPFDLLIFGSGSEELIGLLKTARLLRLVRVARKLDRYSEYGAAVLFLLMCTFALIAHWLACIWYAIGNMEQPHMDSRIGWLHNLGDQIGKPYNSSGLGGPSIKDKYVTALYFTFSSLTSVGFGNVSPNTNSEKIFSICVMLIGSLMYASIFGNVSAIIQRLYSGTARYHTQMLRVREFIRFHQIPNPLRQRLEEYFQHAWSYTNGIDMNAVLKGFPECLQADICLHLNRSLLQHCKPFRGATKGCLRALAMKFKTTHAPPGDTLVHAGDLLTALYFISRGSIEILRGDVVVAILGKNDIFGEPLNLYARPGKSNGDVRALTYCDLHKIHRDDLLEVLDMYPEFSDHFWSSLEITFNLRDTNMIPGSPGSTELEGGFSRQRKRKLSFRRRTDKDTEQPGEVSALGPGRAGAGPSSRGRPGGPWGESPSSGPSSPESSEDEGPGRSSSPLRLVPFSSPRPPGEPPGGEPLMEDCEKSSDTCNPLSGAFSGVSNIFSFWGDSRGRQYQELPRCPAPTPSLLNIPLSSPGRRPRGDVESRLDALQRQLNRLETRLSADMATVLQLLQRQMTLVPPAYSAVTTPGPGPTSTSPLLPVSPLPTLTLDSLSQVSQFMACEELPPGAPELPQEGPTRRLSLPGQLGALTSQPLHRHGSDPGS

Row | SMILES | activity change, negative = inhibition | Potency
1 | C#C[C@]1(O)CC[C@H]2[C@@H]3CCC4=CC(=O)CCC4=C3C=C[C@@]21CC | 7.17% (inactive) | 
2 | COC(=O)C1=CCCN(C)C1 |  | inactive
3 | C[C@]12CC[C@H]3[C@@H](CC=C4C[C@@H](O)CC[C@@]43C)[C@@H]1CC[C@@H]2O | 4.79% (inactive) | 
4 | COc1ccc(C(=O)N2CCCC2=O)cc1 |  | inactive
5 | NC(=O)CN1CCCC1=O |  | inactive
6 | Nc1ccc(N)cc1 | 8.02% (inactive) | 
7 | CC[C@]1(O)CC[C@H]2[C@@H]3CCC4=CCCC[C@@H]4[C@H]3CC[C@@]21C | 9.85% (inactive) | 
8 | CN1C[C@@H](NS(=O)(=O)N(C)C)C[C@@H]2c3cccc4c3c(cn4C)C[C@H]21 | 1.98% (inactive) | 

Target: Luciferin 4-monooxygenase (Photinus pyralis) (UniProt P08659)
Sequence (P08659 whole entry, looked up): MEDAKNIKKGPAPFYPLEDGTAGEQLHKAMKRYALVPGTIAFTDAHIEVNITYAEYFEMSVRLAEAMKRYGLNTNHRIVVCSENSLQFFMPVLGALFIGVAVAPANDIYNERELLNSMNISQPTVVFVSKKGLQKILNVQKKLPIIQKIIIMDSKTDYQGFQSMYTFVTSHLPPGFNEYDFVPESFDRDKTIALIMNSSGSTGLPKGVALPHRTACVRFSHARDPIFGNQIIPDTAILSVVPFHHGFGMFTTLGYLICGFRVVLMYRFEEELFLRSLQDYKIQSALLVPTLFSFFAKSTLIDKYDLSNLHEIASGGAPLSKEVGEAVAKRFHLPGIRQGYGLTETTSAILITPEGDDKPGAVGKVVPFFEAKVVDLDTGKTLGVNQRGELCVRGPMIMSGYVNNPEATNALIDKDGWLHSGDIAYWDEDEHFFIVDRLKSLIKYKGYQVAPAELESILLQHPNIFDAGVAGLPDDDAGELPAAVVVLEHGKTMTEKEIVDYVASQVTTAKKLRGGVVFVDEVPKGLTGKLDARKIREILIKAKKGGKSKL
Experiment: Biochemical firefly luciferase enzyme assay for NPC (AID 624030); further: nearly all actives have a fitted effect of over 70% in size; further: potency means the concentration at half of the fitted maximal effect;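 on activity change, negative = inhibition: purified P. pyralis luciferase at 10 nM with luciferin and ATP substrate; 0% = DMSO and -100% = full luciferase inhibition by PTC124 control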
Details: purified P. pyralis luciferase, luminescence, 5 min; series mostly up to 58.6 µM; activity change, negative = inhibition: at the top concentration
How it was run: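 Purified P. pyralis luciferase at 10 nM in 50 mM Tris Acetate (final), luminescence read within 5 minutes of enzyme addition to compounds. Activity normalised to PTC124 versus DMSO; concentration-response curves classed by r2, magnitude and activity.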

Row | SMILES | activity change, negative = inhibition | Potency
9 | C#C[C@]1(O)CC[C@H]2[C@@H]3CCC4=CC(=O)CCC4=C3C=C[C@@]21CC | -1.35% (inactive) | 
10 | COC(=O)C1=CCCN(C)C1 | 1.78% (inactive) | 
11 | O=C(O)CCCCCCNC1c2ccccc2CCc2ccccc21 | 1.54% (inactive) | 
12 | CCCCC1C(=O)NC(=O)N(C2CCCCC2)C1=O (centres undefined) | -6.91% (inactive) | 
13 | CCOC(=O)NC(C)(C)Cc1ccc(Cl)cc1 | -1.29% (inactive) | 
14 | C[C@]12CC[C@H]3[C@@H](CC=C4C[C@@H](O)CC[C@@]43C)[C@@H]1CC[C@@H]2O | 3.16% (inactive) | 
15 | CN(C)CCc1c[nH]c2ccccc12 | 2.16% [at 215 µM] (inactive) | 
16 | COc1ccc(C(=O)N2CCCC2=O)cc1 | 7.34% (inactive) | 
17 | C[C@]12CC[C@H]3[C@@H](CCC4=CC(=O)CC[C@@H]43)[C@@H]1CC[C@@H]2O | -4.36% (inactive) | 
18 | CNC(C)Cc1ccccc1OC (centres undefined) | -3.55% (inactive) | 
19 | Cc1ccc(O)cc1 | -3.89% (inactive) | 
20 | NC(=O)CN1CCCC1=O | 1.69% [at 24.9 µM] (inactive) | 
21 | C[C@H]1CNCCc2ccc(Cl)cc21 | 0.0467% (inactive) | 
22 | CCC(=O)OC1(c2ccccc2)CCN(C)CC1 | -1.38% [at 123 µM] (inactive) | 
23 | CN1C(=O)CN=C(c2ccccc2)c2cc(Cl)ccc21 | -1.5% (inactive) | 
24 | CN(C)CCc1c[nH]c2ccc(O)cc12 | -0.368% [at 123 µM] (inactive) | 
25 | CC(Cc1ccc2c(c1)OCO2)NO (centres undefined) | -4.38% [at 123 µM] (inactive) | 
26 | Cc1cccc(Cc2cnc[nH]2)c1C | -0.348% (inactive) | 

Row | SMILES | activity change, negative = inhibition | Potency
27 | O=C(N[C@@H]1N=C(c2ccccc2F)c2cccc3c2N(CC3)C1=O)c1cc2ccccc2[nH]1 | -5.47% (inactive) | 
28 | CC[C@]1(O)CC[C@H]2[C@@H]3CCC4=CCCC[C@@H]4[C@H]3CC[C@@]21C | -18.4% (inactive) | 
29 | Cc1nnc2n1-c1sc(CCC(=O)N3CCOCC3)cc1C(c1ccccc1Cl)=NC2 |  | inactive
30 | CC[C@H](O)C(C[C@H](C)N(C)C)(c1ccccc1)c1ccccc1 | 4.65% [at 123 µM] (inactive) | 
31 | CCc1cc(OC)c(C[C@H](C)N)cc1OC | 2.54% [at 123 µM] (inactive) | 
32 | C[N+](C)(C)CCCCCCCCCC[N+](C)(C)C | 1.9% (inactive) | 
33 | O=C(O)CNC(=O)c1ccccc1I | 34.8% (inactive) | 
34 | COc1ccc2c(C(=O)c3ccc(Cl)cc3)c(C)n(CC(=O)O)c2c1 | -9.23% (inactive) | 
35 | COc1cc(CC(C)N)cc2c1OCO2 (centres undefined) | 0.164% [at 123 µM] (inactive) | 
36 | CCCOC(=O)Cc1ccc(OCC(=O)N(CC)CC)c(OC)c1 | 0.0119% (inactive) | 
37 | CC1N=C(N)OC1c1ccccc1 (centres undefined) | -7.02% [at 123 µM] (inactive) | 
38 | CN1C[C@@H](NS(=O)(=O)N(C)C)C[C@@H]2c3cccc4c3c(cn4C)C[C@H]21 | -0.38% (inactive) | 
39 | CC[C@H]1C[C@H]2[C@@H]3CCC4=CC(=O)CC[C@@H]4[C@H]3CC[C@]2(C)[C@H]1O | -9.52% (inactive) | 
40 | CNC(C)Cc1ccc2c(c1)OCO2 (centres undefined) | -0.282% [at 123 µM] (inactive) | 
41 | O=C(O)Cc1ccccc1 | -2.28% (inactive) | 
42 | NC1(c2ccccc2)CCCCC1 | 0.522% [at 123 µM] (inactive) | 
43 | c1ccc(CCNc2nc(-c3ccccc3)cs2)cc1 |  | 1610 nM (active)
44 | COc1cc(CC(C)N)c(OC)cc1Br (centres undefined) |  | inactive
